# Measured values taken from PubChem BioAssay (EPA / NIEHS).
# “And” between values parts separate entries of the source, which are not always exact repeats. Equal entries are not always repeated. Inconclusive results are not listed. The source holds several records for some structures; these can differ, active in one and inactive in another. The source made the active and inactive calls. The calls were made as follows, unless noted: active = hit-call score of the fitted dose curve at least 0.9, where 1 is the maximum; inactive = score below 0.9.
# Key:
# [1] = read-out: Monocyte Chemoattractant Protein-1 (MCP1), CCL2 (gene 6347); test: BSK_LPS_MCP1: BioMAP Diversity Plus: LPS Assay for Monocyte Chemoattractant Protein-1 (MCP1) Biomarker Activity (AID 2283081); conditions: primary human HUVEC with PBMC; actives raise or lower the signal;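 as to AC50: secreted MCP-1 protein quantified by ELISA in culture supernatant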
# Procedure, shortened: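 HUVEC plus PBMC co-culture (human primary cells, LPS system) exposed to test chemical for 24 h; MCP-1 measured by ELISA. Bidirectional curve fitting against DMSO baseline; parallel SRB total-protein staining flags overt cytotoxicity.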
# [2] = BSK_LPS_PGE2: BioMAP Diversity Plus: LPS Assay for Prostaglandin E2 (PGE2) Biomarker Activity (AID 2283082); conditions: primary human HUVEC with PBMC; actives raise or lower the signal;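 as to AC50: secreted prostaglandin E2 measured by ELISA in LPS-stimulated co-culture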
# Procedure, shortened: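 Compounds were added to the LPS co-culture of endothelium and PBMC, and PGE2 was measured by ELISA after 24 h. Responses in either direction were fitted with DMSO as baseline.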
# [3] = read-out: Tissue Factor, F3 (gene 2152); test: BSK_LPS_TissueFactor: BioMAP Diversity Plus: LPS Assay for Tissue Factor Biomarker Activity (AID 2283084); conditions: primary human HUVEC with PBMC; actives raise or lower the signal
# Procedure, shortened: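 Human umbilical vein endothelial cells co-cultured with peripheral blood mononuclear cells were dosed and stimulated with LPS. Cell-surface CD142 was quantified by ELISA at 24 h. Activity was fitted bidirectionally against DMSO baseline.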
# [4] = read-out: Vascular cell adhesion molecule 1 (VCAM1), VCAM1 (gene 7412); test: BSK_LPS_VCAM1: BioMAP Diversity Plus: LPS Assay for Vascular cell adhesion molecule 1 (VCAM1) Biomarker Activity (AID 2283086); conditions: primary human HUVEC with PBMC; actives raise or lower the signal
# Procedure, shortened: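 Cells are dosed in an LPS-stimulated endothelial/mononuclear co-culture and, after 24 h, VCAM-1 is quantified by ELISA. Activity in either direction is fitted relative to the DMSO negative control.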
# CD38, CD38 (gene 952) = test: BSK_SAg_CD38: BioMAP Diversity Plus: SAg Assay for CD38 Biomarker Activity (AID 2283087); conditions: primary human HUVEC with PBMC; actives raise or lower the signal
# Procedure, shortened: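 CD38 quantified by ELISA (fluorescence) in a superantigen-activated endothelial cell–PBMC co-culture at 24 h post-dose. Activity fitted in both directions relative to DMSO; parallel SRB and Alamar Blue cytotoxicity read-outs.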
# CD40, CD40 (gene 958) = test: BSK_SAg_CD40: BioMAP Diversity Plus: SAg Assay for CD40 Biomarker Activity (AID 2283088); conditions: primary human HUVEC with PBMC; actives raise or lower the signal
# Procedure, shortened: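 Human umbilical vein endothelial cells co-cultured with PBMC; CD40 levels measured by ELISA with fluorescence read-out 24 h after chemical dosing. Gain or loss of signal fitted bidirectionally against DMSO baseline.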
# CD69, CD69 (gene 969) = test: BSK_SAg_CD69: BioMAP Diversity Plus: SAg Assay for CD69 Biomarker Activity (AID 2283089); conditions: primary human HUVEC with PBMC; actives raise or lower the signal
# Procedure, shortened: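 Values derive from bidirectional fitting relative to DMSO vehicle. Cells: umbilical vein endothelium plus peripheral blood mononuclear cells, treated 24 h before fluorescent ELISA for CD69.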
# [5] = read-out: Monocyte Chemoattractant Protein-1 (MCP1), CCL2 (gene 6347); test: BSK_SAg_MCP1: BioMAP Diversity Plus: SAg Assay for Monocyte Chemoattractant Protein-1 (MCP1) Biomarker Activity (AID 2283090); conditions: primary human HUVEC with PBMC; actives raise or lower the signal
# Procedure, shortened: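 Values derive from bidirectional fitting of ELISA-measured MCP1 against DMSO controls. Readings were taken 24 h after dosing human vascular endothelial cells co-cultured with peripheral blood mononuclear cells under superantigen stimulation.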
# [6] = read-out: Monokine induced gamma interferon (MIG), CXCL9 (gene 4283); test: BSK_SAg_MIG: BioMAP Diversity Plus: SAg Assay for Monokine induced gamma interferon (MIG) Biomarker Activity (AID 2283092); conditions: primary human HUVEC with PBMC; actives raise or lower the signal
# Procedure, shortened: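 Values reflect bidirectional fitting of ELISA-measured MIG against DMSO vehicle, taken 24 h after dosing of a co-culture of human umbilical vein endothelial cells and peripheral blood mononuclear cells.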
# [7] = BSK_SAg_PBMCCytotoxicity: PBMC Cytotoxicity Assessment in the BioMAP Diversity Plus: SAg Assay (AID 2283093); conditions: primary human HUVEC with PBMC;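 also: PBMC viability measured as Alamar Blue reduction fluorescence at 546/580 nm; fitted both ways against DMSO so a hit may be loss or gain of signal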;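 as to AC50: PBMC superantigen activated with SEB plus TSST-1 one hour after compound addition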
# Procedure, shortened: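 Alamar Blue reduction (6 h, ex/em 546/580 nm) read after 90 h culture of PBMC pre-dosed 1 h then stimulated with SEB plus TSST-1, 20 ng/mL each. Gain or loss of signal fitted relative to DMSO.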
# [8] = read-out: Interleukin-8 (IL8), CXCL8 (gene 3576); test: BSK_SAg_IL8: BioMAP Diversity Plus: SAg Assay for Interleukin-8 (IL8) Biomarker Activity (AID 2283094); conditions: primary human HUVEC with PBMC; actives raise or lower the signal
# Procedure, shortened: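 Chemicals were dosed onto a human endothelial–PBMC co-culture, and IL-8 was quantified by ELISA after 24 h. Both increases and decreases were fitted relative to DMSO.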
# [9] = BSK_SAg_Proliferation: Cell Proliferation Assessment in the BioMAP Diversity Plus: SAg Assay (AID 2283095); conditions: primary human HUVEC with PBMC;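 also: relative cell number as total protein by SRB absorbance in sub-confluent culture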
# Procedure, shortened: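 Absorbance of sulforhodamine B at 560 nm reports total protein in a human vascular endothelial/PBMC co-culture after 96 h chemical exposure. Gain or loss of signal is fitted in both directions against DMSO.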
# [10] = BSK_SAg_SRB: Viability Assessment in the BioMAP Diversity Plus: SAg Assay (AID 2283096); conditions: primary human HUVEC with PBMC;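 also: cells read one day after compound addition; hits may be either gain or loss of signal compared with DMSO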
# Procedure, shortened: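 SRB absorbance at 560 nm served as the viability read-out. Cells (HUVEC plus peripheral blood mononuclear cells) were TCA-fixed and stained 24 h post-dosing; activity fitted in both directions against DMSO controls.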
# [11] = read-out: E-selectin (Homo sapiens) (UniProt P16581); test: BSK_SAg_Eselectin: BioMAP Diversity Plus: SAg Assay for Eselectin Biomarker Activity (AID 2283091); conditions: primary human HUVEC with PBMC; actives raise or lower the signal
# Procedure, shortened: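 HUVEC co-cultured with PBMC, compound dosed then read at 24 h; E-selectin measured by ELISA. Activity fitted bidirectionally against DMSO as negative control and baseline.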
# [12] = read-out: Tumor necrosis factor (Homo sapiens) (UniProt P01375); test: BSK_LPS_TNFa: BioMAP Diversity Plus: LPS Assay for Tumour Necrosis Factor alpha (TNFa) Biomarker Activity (AID 2283085); conditions: primary human HUVEC with PBMC; actives raise or lower the signal;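 as to AC50: TNFa protein level quantified by ELISA in the co-culture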
# Procedure, shortened: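 Cells (umbilical vein endothelium plus peripheral blood mononuclear cells) were dosed with chemical, incubated 24 h, then TNFa was quantified by ELISA; values derive from bidirectional fitting with DMSO as baseline.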
# [13] = biological target: human CYP2B6, CYP2B6 (gene 1555) (UniProt P20813); test: NVS_ADME_hCYP2B6: NovaScreen (NVS) CYP450-related Enzyme Activity (ADME) Assay for human CYP2B6 (AID 2283101; active = hit-call score of the fitted dose curve at least 0.9, where 1 is the maximum)
# Procedure, shortened: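 Compounds were first screened in duplicate at 10 uM against recombinant enzyme, with the fluorescent product measured after 1 hour. Active compounds were retested over a concentration series. Loss of fluorescence versus acetonitrile control was scored as reduced enzyme activity.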
# [14] = biological target: human CYP1A2, CYP1A2 (gene 1544) (UniProt P05177); test: NVS_ADME_hCYP1A2: NovaScreen (NVS) CYP450-related Enzyme Activity (ADME) Assay for human CYP1A2 (AID 2283102; active = hit-call score of the fitted dose curve at least 0.9, where 1 is the maximum)
# Procedure, shortened: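 Cell-free recombinant human CYP1A2 expressed in insect cells, with fluorogenic substrate; fluorescence intensity read 0.5 h after dosing. Loss of signal relative to acetonitrile baseline scored. Primary screen in duplicate at 10 uM; actives retested in concentration series.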
# [15] = read-out: Macrophage colony-stimulating factor (MCSF), CSF1 (gene 1435); test: BSK_LPS_MCSF: BioMAP Diversity Plus: LPS Assay for Macrophage colony-stimulating factor (MCSF) Biomarker Activity (AID 2283083); conditions: primary human HUVEC with PBMC; actives raise or lower the signal
# Procedure, shortened: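 Human umbilical vein endothelial cells co-cultured with peripheral blood mononuclear cells were exposed to compound for 24 h. M-CSF levels were measured by ELISA, and bidirectional curve fitting used DMSO as the negative control and baseline.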
# Tumor necrosis factor (Homo sapiens), sequence (P01375 whole entry, looked up): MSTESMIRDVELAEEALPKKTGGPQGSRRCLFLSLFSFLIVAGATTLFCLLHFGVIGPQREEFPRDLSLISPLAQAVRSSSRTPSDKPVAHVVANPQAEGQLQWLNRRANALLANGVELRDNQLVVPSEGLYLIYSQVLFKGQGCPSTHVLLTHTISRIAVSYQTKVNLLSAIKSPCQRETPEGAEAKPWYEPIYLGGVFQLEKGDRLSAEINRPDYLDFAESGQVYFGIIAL
# E-selectin (Homo sapiens), sequence (P16581 whole entry, looked up): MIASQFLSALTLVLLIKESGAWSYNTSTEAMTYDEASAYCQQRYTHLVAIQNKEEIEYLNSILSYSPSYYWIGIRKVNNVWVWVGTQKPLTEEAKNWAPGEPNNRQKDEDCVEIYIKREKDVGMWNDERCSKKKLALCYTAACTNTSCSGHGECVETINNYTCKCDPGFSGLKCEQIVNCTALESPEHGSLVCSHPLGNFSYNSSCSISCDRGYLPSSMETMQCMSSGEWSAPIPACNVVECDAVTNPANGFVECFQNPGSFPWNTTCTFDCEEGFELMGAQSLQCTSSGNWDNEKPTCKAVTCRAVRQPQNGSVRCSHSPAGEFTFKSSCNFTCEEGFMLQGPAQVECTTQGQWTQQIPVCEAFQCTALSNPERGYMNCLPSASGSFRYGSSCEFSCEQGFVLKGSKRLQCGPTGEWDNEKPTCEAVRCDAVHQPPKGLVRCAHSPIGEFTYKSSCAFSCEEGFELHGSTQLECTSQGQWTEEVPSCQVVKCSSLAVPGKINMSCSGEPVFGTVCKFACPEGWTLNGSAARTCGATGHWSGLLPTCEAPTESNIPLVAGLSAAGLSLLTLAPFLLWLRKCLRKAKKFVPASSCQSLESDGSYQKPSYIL
# human CYP2B6, CYP2B6 (gene 1555), sequence (P20813 whole entry, looked up): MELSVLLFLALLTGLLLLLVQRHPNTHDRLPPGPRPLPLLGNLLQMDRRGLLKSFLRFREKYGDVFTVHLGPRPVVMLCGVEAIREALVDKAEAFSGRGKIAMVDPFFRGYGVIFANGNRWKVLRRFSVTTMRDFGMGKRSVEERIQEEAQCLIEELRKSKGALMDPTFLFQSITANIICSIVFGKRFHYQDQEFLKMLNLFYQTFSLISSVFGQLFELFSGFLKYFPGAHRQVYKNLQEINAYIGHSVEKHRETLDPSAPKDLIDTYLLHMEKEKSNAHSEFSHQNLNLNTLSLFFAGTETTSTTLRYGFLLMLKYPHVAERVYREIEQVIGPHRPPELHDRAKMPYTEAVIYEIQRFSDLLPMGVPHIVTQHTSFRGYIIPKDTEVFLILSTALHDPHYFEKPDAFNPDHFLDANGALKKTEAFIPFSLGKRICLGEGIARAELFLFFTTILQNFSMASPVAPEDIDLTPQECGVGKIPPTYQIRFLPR
# human CYP1A2, CYP1A2 (gene 1544), sequence (P05177 whole entry, looked up): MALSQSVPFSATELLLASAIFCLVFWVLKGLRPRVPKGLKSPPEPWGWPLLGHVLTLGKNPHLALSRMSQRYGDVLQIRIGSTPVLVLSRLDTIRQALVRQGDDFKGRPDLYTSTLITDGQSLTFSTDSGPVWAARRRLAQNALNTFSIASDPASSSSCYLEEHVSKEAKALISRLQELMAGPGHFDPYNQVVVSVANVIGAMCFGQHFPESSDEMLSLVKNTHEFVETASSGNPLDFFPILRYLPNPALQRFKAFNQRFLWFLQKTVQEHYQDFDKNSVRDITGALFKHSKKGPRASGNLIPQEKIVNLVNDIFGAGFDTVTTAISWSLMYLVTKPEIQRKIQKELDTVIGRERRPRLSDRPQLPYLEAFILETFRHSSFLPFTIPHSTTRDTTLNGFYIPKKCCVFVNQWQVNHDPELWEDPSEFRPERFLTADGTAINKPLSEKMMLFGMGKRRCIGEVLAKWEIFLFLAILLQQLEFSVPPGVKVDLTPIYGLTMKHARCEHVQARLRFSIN
smiles,measurement,setting,value
CN(C)C(=S)SC(=S)N(C)C,outcome,[1],inactive
same,outcome,[2],inactive
same,outcome,[3],inactive
same,AC50,[4],19.9 µM (active)
same,AC50,"CD38, CD38 (gene 952)",26.7 µM (active)
same,outcome,"CD40, CD40 (gene 958)",inactive
same,outcome,"CD69, CD69 (gene 969)",inactive
same,outcome,[5],inactive
same,outcome,[6],inactive
same,AC50,[7],1.25 µM (active)
same,outcome,[8],inactive
same,AC50,[9],0.0189 µM (active)
same,outcome,[10],inactive
C=C(C)C(=O)OCCOCCOCCOCCOC(=O)C(=C)C,outcome,[1],inactive
same,outcome,[2],inactive
same,outcome,[3],inactive
same,outcome,[4],inactive
same,outcome,"CD38, CD38 (gene 952)",inactive
same,outcome,"CD40, CD40 (gene 958)",inactive
same,outcome,"CD69, CD69 (gene 969)",inactive
same,outcome,[5],inactive
same,outcome,[11],inactive
same,outcome,[6],inactive
same,outcome,[7],inactive
same,outcome,[8],inactive
same,AC50,[9],23.9 µM (active)
same,outcome,[10],inactive
COc1ccc(OC)c(N=Nc2c(O)ccc3ccccc23)c1,AC50,[1],8.02 µM (active)
same,outcome,[2],inactive
same,AC50,[3],20 µM (active)
same,AC50,[12],20 µM (active)
same,AC50,[4],20 µM (active)
same,AC50,"CD38, CD38 (gene 952)",20 µM (active)
same,AC50,"CD40, CD40 (gene 958)",3.97 µM (active)
same,outcome,[5],inactive
same,outcome,[6],inactive
same,AC50,[7],2.12 µM (active)
same,outcome,[8],inactive
same,AC50,[9],2.25 µM (active)
same,outcome,[10],inactive
CCOC(=O)C(C#N)=C(c1ccccc1)c1ccccc1,outcome,[1],inactive
same,AC50,[2],6.95 µM (active) and 2.79 µM (active)
same,outcome,[3],inactive
same,outcome,[4],inactive
same,outcome,"CD38, CD38 (gene 952)",inactive
same,outcome,"CD40, CD40 (gene 958)",inactive
same,AC50,[5],20 µM (active)
same,outcome,[5],inactive
same,outcome,[6],inactive
same,AC50,[7],1.24 µM (active)
same,outcome,[7],inactive
same,AC50,[8],20 µM (active)
same,outcome,[8],inactive
same,AC50,[9],14.1 µM (active)
same,outcome,[9],inactive
same,outcome,[10],inactive
CC=Cc1ccc(OCC)c(O)c1,outcome,[1],inactive
same,AC50,[2],440 nM (active)
same,outcome,[3],inactive
same,outcome,[12],inactive
same,outcome,[4],inactive
same,outcome,"CD38, CD38 (gene 952)",inactive
same,outcome,"CD40, CD40 (gene 958)",inactive
same,outcome,[5],inactive
same,outcome,[6],inactive
same,outcome,[7],inactive
same,outcome,[8],inactive
same,outcome,[9],inactive
same,outcome,[10],inactive
O=C1OC[C@H](Cc2cccc(O)c2)[C@H]1Cc1cccc(O)c1,outcome,[1],inactive
same,outcome,[2],inactive
same,outcome,[3],inactive
same,outcome,[12],inactive
same,outcome,[4],inactive
same,outcome,"CD38, CD38 (gene 952)",inactive
same,outcome,"CD40, CD40 (gene 958)",inactive
same,outcome,[5],inactive
same,outcome,[6],inactive
same,outcome,[7],inactive
same,outcome,[8],inactive
same,outcome,[9],inactive
same,outcome,[10],inactive
CC(=O)c1c(C)c([N+](=O)[O-])c(C(C)(C)C)c([N+](=O)[O-])c1C,outcome,[1],inactive
same,outcome,[2],inactive
same,outcome,[3],inactive
same,outcome,[4],inactive
same,outcome,"CD38, CD38 (gene 952)",inactive
same,outcome,"CD40, CD40 (gene 958)",inactive
same,outcome,[5],inactive
same,outcome,[11],inactive
same,outcome,[6],inactive
same,outcome,[7],inactive
same,outcome,[8],inactive
same,outcome,[9],inactive
same,outcome,[10],inactive
CN(c1nccc(=O)[nH]1)C1CCN(c2nc3ccccc3n2Cc2ccc(F)cc2)CC1,outcome,[1],inactive
same,outcome,[2],inactive
same,outcome,[3],inactive
same,outcome,[12],inactive
same,outcome,[4],inactive
same,outcome,"CD38, CD38 (gene 952)",inactive
same,outcome,"CD40, CD40 (gene 958)",inactive
same,outcome,[5],inactive
same,outcome,[6],inactive
same,outcome,[7],inactive
same,outcome,[8],inactive
same,outcome,[9],inactive
same,outcome,[10],inactive
CS(=O)(=O)OCCCCOS(C)(=O)=O,outcome,[1],inactive
same,outcome,[2],inactive
same,outcome,[3],inactive
same,outcome,[4],inactive
same,outcome,"CD38, CD38 (gene 952)",inactive
same,outcome,"CD40, CD40 (gene 958)",inactive
same,outcome,[5],inactive
same,outcome,[11],inactive
same,outcome,[6],inactive
same,outcome,[7],inactive
same,outcome,[8],inactive
same,outcome,[9],inactive
same,outcome,[10],inactive
same,outcome,[13],inactive
same,outcome,[14],inactive
CSCCC=O,outcome,[1],inactive
same,outcome,[2],inactive
same,outcome,[15],inactive
same,outcome,[3],inactive
same,outcome,[4],inactive
same,outcome,"CD38, CD38 (gene 952)",inactive
same,outcome,"CD40, CD40 (gene 958)",inactive
same,outcome,[5],inactive
same,outcome,[6],inactive
same,outcome,[7],inactive
same,outcome,[8],inactive
same,AC50,[9],38.6 µM (active)
same,outcome,[10],inactive
CCCCCCCCCCCCCCCC(=O)OC/C=C(C)/C=C/C=C(C)/C=C/C1=C(C)CCCC1(C)C,outcome,[1],inactive
same,outcome,[2],inactive
same,outcome,[3],inactive
same,AC50,[4],20 µM (active)
same,AC50,"CD38, CD38 (gene 952)",3.97 µM (active)
same,outcome,"CD40, CD40 (gene 958)",inactive
same,outcome,[5],inactive
same,outcome,[11],inactive
same,outcome,[6],inactive
same,outcome,[7],inactive
same,outcome,[8],inactive
same,AC50,[9],20 µM (active)
same,outcome,[10],inactive
